Assay results as given in PubChem BioAssay AID1159580 (chemical genetic matrix, 2015).
In all, about 5,500 compounds went through this assay and about 2,000 (36%) were called active. Roughly 18% stayed inconclusive and do not appear here. No stated cut-off is given here; in the data, active means normalized growth mostly below about 0.91 (no sharp cut-off); inconclusive means no clear call, values can overlap the other calls; inactive means mostly above about 0.92. The list shows a part of the results.

Assay: chemical genetic growth profiling, strain panel (AID 1159580);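 further: tested at 20 µM; growth read once vehicle control cultures reached saturation at 30 °C; 1 = growth at the plate median or of vehicle wells; lower values mean less growth of the strain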
Conditions: growth OD
[1] = S. cerevisiae deletion strains, locus YAL013W, strain DEP1, hits give low values
[2] = S. cerevisiae deletion strains, locus YDR150W, strain NUM1, hits give low values
[3] = S. cerevisiae deletion strains, locus YMR263W, strain SAP30, hits give low values
[4] = S. cerevisiae deletion strains, locus YMR307W, strain GAS1, hits give low values
[5] = S. cerevisiae deletion strains, locus YPL055C, strain LGE1, hits give low values
[6] = S. cerevisiae deletion strains, locus YPL241C, strain CIN2, hits give low values

Measured: normalized growth

CN1CCN(C=Nc2ncc(C(F)(F)F)cc2Cl)CC1
inactive: [1] 0.986 | S. cerevisiae deletion strains, locus YBR229C, strain ROT2, hits give low values 1.02 | S. cerevisiae deletion strains, locus YDL101C, strain DUN1, hits give low values 0.946 | [2] 0.974 | S. cerevisiae deletion strains, locus YEL061C, strain CIN8, hits give low values 1.01 | S. cerevisiae deletion strains, locus YGR078C, strain PAC10, hits give low values 0.984 | S. cerevisiae deletion strains, locus YHR030C, strain SLT2, hits give low values 0.957 | S. cerevisiae deletion strains, locus YHR087W, strain rtc3, hits give low values 1.07 | S. cerevisiae deletion strains, locus YJL187C, strain SWE1, hits give low values 1 | S. cerevisiae deletion strains, locus YJR043C, strain POL32, hits give low values 0.996 | S. cerevisiae deletion strains, locus YJR075W, strain HOC1, hits give low values 0.989 | S. cerevisiae deletion strains, locus YLR039C, strain RIC1, hits give low values 0.976 | S. cerevisiae deletion strains, locus YLR058C, strain SHM2 (second series), hits give low values 0.996 | S. cerevisiae deletion strains, locus YLR085C, strain ARP6, hits give low values 0.949 | S. cerevisiae deletion strains, locus YLR262C, strain YPT6, hits give low values 0.995 | S. cerevisiae deletion strains, locus YML094W, strain GIM5, hits give low values 1.01 | S. cerevisiae deletion strains, locus YMR219W, strain ESC1, hits give low values 1 | [3] 0.999 | [4] 1.01 | S. cerevisiae deletion strains, locus YNL153C, strain GIM3, hits give low values 0.991 | S. cerevisiae deletion strains, locus YNL298W, strain CLA4 (second series), hits give low values 0.975 | S. cerevisiae deletion strains, locus YNL322C, strain KRE1, hits give low values 0.978 | S. cerevisiae deletion strains, locus YNR030W, strain Alg12, hits give low values 1.02 | S. cerevisiae deletion strains, locus YOL006C, strain TOP1, hits give low values 0.988 | [5] 1.04 | [6] 0.994 | S. cerevisiae deletion strains, locus YPR135W, strain CTF4, hits give low values 0.927 | S. cerevisiae strains, strain wild type, hits give low values 0.991

CN(C(=O)CCCOc1ccc2[nH]c(=O)ccc2c1)C1CCCCC1
inactive: [1] 1.01 | S. cerevisiae deletion strains, locus YAL040C, strain CLN3, hits give low values 0.998 | S. cerevisiae deletion strains, locus YCL061C, strain MRC1 (second series), hits give low values 0.998 | [2] 0.99 | S. cerevisiae deletion strains, locus YDR363W, strain ESC2, hits give low values 1 | S. cerevisiae deletion strains, locus YER002W, strain NOP16, hits give low values 0.989 | [3] 0.989 | [4] 1.01 | S. cerevisiae deletion strains, locus YNL175C, strain NOP13, hits give low values 1.01 | S. cerevisiae deletion strains, locus YNL197C, strain WHI3, hits give low values 1.02 | S. cerevisiae deletion strains, locus YNL224C, strain SQS1, hits give low values 0.989 | S. cerevisiae deletion strains, locus YOR083W, strain WHI5 (second series), hits give low values 0.993 | [5] 1 | [6] 0.999
